# Results: PMC7862700, “An all-to-all approach to the identification of sequence-specific readers for epigenetic DNA modifications on cytosine”
# Key:
# Test in all cases: DAPPL (digital affinity profiling via proximity ligation, sequencing); 10 mM Tris-HCl pH 7.5, 50 mM NaCl, 1 mM DTT, 4% glycerol, room temperature, 30 min; GST-TFs on glutathione beads, 16-mer random dsDNA library, 0.1% formaldehyde crosslink after washing; high values mean tight binding
# FLI1 = molecular target: T1, FLI1 (Homo sapiens, UniProt Q01543 1-452); conditions: protein: recombinant; tags: N-terminal GST; dsDNA, one strand shown
# T1 sequence: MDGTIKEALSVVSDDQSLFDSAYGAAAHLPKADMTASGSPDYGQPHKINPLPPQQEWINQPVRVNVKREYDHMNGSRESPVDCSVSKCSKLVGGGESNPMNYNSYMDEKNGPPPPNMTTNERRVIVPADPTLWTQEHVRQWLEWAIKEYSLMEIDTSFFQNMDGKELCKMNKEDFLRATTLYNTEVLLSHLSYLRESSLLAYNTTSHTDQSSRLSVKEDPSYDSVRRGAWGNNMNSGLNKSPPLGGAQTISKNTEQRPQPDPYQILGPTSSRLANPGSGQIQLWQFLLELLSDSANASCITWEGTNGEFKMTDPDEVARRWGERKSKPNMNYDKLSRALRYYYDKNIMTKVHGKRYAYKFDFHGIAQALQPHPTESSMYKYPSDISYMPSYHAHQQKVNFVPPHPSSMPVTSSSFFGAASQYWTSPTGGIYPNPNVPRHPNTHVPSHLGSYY
# Procedure, shortened: (§1)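 Pools of DNA-barcoded human transcription factors, expressed in yeast as GST fusions on glutathione beads and combined with a tag-only sample, were incubated with 200 nmole of a 16-mer random double-stranded DNA library. Incubation took 30 min at room temperature in Tris/NaCl/DTT/glycerol buffer and was followed by washing, 0.1% formaldehyde crosslinking, proximity ligation (BsaI/T4 ligase, 1 h, 37 °C), PCR amplification and sequencing on an Illumina NextSeq500. Binding signal is the ratio of a hexamer's read frequency for a factor to its frequency for the tag-only sample.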
# ELK1 = molecular target: T2, ELK1 (Homo sapiens, UniProt P19419 1-428); conditions: protein: recombinant; tags: N-terminal GST; dsDNA, one strand shown
# T2 sequence: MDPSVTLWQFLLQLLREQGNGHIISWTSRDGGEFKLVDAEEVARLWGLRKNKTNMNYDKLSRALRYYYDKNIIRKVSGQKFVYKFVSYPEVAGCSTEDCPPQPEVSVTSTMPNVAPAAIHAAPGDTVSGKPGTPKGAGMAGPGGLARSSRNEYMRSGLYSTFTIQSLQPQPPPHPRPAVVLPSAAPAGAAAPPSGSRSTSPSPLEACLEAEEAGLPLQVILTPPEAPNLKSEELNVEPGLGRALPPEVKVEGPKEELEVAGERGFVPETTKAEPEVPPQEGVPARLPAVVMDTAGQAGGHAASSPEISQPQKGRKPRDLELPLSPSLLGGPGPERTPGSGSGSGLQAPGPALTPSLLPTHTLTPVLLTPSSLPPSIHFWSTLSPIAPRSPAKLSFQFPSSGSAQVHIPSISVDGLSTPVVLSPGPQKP
# Procedure, shortened: as §1
# GABPA = molecular target: T3, GABPA (Homo sapiens, UniProt Q06546 1-454); conditions: protein: recombinant; tags: N-terminal GST; dsDNA, one strand shown
# T3 sequence: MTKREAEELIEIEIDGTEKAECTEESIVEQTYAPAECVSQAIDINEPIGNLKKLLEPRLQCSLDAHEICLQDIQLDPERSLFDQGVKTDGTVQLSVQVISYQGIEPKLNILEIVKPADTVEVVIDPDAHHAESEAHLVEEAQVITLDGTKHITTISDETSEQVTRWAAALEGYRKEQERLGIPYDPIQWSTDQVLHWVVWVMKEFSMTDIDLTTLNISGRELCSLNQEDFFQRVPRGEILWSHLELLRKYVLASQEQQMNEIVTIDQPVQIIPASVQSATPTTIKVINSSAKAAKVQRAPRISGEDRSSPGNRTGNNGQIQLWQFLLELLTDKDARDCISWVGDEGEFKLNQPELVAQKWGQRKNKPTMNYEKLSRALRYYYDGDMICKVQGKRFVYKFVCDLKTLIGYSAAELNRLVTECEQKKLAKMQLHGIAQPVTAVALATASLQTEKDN
# Procedure, shortened: as §1
# ERG = molecular target: T4, ERG (Homo sapiens, UniProt P11308 1-479); conditions: protein: recombinant; tags: N-terminal GST; dsDNA, one strand shown
# T4 sequence: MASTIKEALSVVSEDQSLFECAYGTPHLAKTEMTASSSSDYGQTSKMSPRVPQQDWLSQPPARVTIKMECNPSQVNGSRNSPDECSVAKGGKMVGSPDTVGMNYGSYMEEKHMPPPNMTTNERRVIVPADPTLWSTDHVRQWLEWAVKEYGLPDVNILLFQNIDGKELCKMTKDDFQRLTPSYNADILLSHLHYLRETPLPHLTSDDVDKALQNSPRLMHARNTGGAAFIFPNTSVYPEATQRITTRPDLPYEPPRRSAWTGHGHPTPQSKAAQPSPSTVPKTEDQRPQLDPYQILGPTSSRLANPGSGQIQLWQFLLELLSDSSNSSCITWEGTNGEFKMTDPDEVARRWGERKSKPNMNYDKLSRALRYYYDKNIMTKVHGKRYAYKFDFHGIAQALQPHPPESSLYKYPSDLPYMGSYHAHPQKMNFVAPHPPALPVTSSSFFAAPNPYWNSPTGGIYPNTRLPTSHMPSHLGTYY
# Procedure, shortened: as §1
# ELF1 = ELF1 (Homo sapiens, UniProt P32519 1-619); conditions: protein: recombinant; tags: N-terminal GST; dsDNA, one strand shown
# ELF1, sequence (P32519 whole entry): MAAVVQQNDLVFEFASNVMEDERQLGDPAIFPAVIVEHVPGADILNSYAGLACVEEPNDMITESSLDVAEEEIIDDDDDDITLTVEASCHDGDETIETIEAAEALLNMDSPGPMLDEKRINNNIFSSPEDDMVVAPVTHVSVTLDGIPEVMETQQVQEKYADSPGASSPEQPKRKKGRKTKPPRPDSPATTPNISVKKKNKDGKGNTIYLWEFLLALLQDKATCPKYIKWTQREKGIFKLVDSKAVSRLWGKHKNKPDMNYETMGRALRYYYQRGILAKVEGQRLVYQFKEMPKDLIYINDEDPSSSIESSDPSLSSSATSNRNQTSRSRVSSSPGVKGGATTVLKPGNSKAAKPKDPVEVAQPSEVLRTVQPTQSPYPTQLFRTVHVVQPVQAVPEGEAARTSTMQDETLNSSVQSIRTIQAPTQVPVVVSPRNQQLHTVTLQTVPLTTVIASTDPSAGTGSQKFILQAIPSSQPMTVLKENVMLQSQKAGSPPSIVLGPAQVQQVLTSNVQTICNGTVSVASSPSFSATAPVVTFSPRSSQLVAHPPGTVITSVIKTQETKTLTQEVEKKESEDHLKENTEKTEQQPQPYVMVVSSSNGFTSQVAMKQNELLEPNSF
# Procedure, shortened: as §1
# EHF = molecular target: T5, EHF (Homo sapiens, UniProt Q9NZC4 1-300); conditions: protein: recombinant; tags: N-terminal GST; dsDNA, one strand shown
# T5 sequence: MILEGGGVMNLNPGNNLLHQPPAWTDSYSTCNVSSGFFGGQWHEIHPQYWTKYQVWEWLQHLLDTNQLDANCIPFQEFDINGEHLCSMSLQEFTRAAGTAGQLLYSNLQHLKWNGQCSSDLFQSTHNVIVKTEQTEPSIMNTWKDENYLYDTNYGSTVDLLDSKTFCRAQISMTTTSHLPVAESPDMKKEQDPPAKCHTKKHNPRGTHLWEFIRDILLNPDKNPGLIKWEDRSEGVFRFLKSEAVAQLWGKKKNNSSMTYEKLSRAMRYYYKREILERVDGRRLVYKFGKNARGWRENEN
# Procedure, shortened: as §1
# SPI1 = SPI1 (Homo sapiens, UniProt P17947 1-270); conditions: protein: recombinant; tags: N-terminal GST; dsDNA, one strand shown
# Procedure, shortened: as §1
# SPIB = SPIB (Homo sapiens, UniProt Q01892 1-262); conditions: protein: recombinant; tags: N-terminal GST; dsDNA, one strand shown
# SPIB, sequence (Q01892 whole entry): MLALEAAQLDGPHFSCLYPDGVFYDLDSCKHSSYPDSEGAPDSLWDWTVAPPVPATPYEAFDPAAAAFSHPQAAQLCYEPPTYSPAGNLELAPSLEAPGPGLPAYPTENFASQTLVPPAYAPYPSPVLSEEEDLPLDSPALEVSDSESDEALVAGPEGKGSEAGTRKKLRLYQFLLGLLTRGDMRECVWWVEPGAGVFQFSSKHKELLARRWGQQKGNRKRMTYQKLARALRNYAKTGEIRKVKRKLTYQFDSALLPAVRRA
# Procedure, shortened: as §1
# ELK3 = molecular target: T6, ELK3 (Homo sapiens, UniProt P41970 1-407); conditions: protein: recombinant; tags: N-terminal GST; dsDNA, one strand shown
# T6 sequence: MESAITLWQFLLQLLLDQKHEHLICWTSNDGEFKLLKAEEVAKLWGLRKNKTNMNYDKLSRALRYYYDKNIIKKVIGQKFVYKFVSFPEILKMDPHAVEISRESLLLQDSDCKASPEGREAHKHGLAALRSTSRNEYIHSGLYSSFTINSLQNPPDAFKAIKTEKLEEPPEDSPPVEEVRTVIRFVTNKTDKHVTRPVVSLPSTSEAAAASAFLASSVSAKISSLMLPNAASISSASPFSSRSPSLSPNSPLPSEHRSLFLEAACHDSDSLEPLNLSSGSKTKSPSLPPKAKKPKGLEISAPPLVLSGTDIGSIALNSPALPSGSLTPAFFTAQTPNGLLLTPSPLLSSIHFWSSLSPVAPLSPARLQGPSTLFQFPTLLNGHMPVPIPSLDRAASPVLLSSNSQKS
# Procedure, shortened: as §1
# FEV = molecular target: T7, FEV (Homo sapiens, UniProt Q99581 1-238); conditions: protein: recombinant; tags: N-terminal GST; dsDNA, one strand shown
# T7 sequence: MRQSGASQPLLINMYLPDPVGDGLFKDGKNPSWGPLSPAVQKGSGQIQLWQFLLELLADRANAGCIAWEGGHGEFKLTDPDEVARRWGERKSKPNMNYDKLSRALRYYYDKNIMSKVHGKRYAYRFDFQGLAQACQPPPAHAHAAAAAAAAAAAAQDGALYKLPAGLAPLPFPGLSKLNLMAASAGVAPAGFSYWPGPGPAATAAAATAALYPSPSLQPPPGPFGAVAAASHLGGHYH
# Procedure, shortened: as §1
# ETV5 = ETV5 (Homo sapiens, UniProt P41161 1-510); conditions: protein: recombinant; tags: N-terminal GST; dsDNA, one strand shown
# ETV5, sequence (P41161 whole entry): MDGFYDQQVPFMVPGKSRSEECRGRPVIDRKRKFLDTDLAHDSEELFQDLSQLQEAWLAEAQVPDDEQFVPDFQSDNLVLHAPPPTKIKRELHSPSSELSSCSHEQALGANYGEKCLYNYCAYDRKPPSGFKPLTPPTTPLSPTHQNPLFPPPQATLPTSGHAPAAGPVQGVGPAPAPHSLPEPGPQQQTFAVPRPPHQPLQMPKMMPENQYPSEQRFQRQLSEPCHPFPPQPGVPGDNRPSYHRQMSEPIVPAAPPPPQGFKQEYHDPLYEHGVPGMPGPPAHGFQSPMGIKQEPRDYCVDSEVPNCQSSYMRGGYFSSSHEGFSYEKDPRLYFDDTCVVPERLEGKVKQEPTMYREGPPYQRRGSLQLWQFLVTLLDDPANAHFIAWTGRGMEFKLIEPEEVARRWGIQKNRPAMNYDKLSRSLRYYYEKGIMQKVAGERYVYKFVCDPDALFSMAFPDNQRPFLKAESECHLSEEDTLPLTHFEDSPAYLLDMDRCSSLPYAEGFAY
# Procedure, shortened: as §1
# HSF1 = HSF1 (Homo sapiens, UniProt Q00613 1-529); conditions: protein: recombinant; tags: N-terminal GST; chain copies: 3; dsDNA, one strand shown
# HSF1, sequence (Q00613 whole entry): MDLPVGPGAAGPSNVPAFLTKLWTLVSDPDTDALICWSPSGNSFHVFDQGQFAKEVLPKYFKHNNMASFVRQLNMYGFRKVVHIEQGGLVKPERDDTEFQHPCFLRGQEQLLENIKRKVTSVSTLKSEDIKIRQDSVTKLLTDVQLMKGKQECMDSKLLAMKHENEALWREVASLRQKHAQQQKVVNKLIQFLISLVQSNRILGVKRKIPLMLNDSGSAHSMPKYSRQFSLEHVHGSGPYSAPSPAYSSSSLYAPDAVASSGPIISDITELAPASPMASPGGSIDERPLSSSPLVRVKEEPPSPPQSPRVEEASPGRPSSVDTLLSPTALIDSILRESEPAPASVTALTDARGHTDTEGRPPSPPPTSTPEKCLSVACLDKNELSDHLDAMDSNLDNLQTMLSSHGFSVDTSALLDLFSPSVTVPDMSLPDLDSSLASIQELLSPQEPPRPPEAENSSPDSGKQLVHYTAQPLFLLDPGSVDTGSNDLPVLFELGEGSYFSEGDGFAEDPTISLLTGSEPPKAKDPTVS
# Procedure, shortened: as §1
# SPIC = molecular target: T8, SPIC (Homo sapiens, UniProt Q8N5J4 1-248); conditions: protein: recombinant; tags: N-terminal GST; dsDNA, one strand shown
# T8 sequence: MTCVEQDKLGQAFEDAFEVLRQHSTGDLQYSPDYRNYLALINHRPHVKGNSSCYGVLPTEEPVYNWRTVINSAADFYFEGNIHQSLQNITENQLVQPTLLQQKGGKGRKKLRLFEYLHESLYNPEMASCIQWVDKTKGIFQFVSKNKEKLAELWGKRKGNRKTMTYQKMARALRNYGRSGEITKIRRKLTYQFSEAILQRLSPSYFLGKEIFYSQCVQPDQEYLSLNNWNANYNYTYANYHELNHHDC
# Procedure, shortened: as §1
# ELF4 = ELF4 (Homo sapiens, UniProt Q99607 1-663); conditions: protein: recombinant; tags: N-terminal GST; dsDNA, one strand shown
# ELF4, sequence (Q99607 whole entry): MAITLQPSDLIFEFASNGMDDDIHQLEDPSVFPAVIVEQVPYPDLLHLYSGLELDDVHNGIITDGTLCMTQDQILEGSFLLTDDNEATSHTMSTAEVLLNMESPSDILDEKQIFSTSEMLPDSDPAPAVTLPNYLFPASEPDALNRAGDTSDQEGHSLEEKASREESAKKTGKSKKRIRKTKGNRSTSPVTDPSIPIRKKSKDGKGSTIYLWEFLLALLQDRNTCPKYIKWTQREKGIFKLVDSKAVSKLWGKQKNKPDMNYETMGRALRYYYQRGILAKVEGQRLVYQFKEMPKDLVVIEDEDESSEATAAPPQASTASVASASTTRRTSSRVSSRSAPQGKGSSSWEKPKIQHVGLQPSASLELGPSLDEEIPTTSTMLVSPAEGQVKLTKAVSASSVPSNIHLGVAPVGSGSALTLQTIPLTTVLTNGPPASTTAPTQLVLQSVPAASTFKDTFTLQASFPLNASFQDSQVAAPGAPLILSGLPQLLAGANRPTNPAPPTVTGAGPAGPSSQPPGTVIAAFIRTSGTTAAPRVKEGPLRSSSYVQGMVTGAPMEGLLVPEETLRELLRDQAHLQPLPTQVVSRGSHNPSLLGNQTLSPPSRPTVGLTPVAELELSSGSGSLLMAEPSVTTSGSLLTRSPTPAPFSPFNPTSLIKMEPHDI
# Procedure, shortened: as §1
# ELK4 = molecular target: T9, ELK4 (Homo sapiens, UniProt P28324-2 1-405); conditions: protein: recombinant; tags: N-terminal GST; dsDNA, one strand shown
# T9 sequence: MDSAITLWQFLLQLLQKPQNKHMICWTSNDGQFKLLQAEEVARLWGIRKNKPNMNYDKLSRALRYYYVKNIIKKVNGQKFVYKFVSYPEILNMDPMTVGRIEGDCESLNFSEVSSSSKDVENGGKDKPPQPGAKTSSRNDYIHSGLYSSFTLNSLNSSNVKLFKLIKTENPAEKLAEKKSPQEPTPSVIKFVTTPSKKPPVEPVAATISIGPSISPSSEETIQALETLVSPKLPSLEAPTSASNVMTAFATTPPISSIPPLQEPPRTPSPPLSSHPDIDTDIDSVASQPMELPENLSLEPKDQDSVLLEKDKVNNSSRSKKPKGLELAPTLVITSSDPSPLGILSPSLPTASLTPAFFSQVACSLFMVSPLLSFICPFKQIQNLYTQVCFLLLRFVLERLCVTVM
# Procedure, shortened: as §1
# ETV2 = molecular target: T10, ETV2 (Homo sapiens, UniProt O00321 1-342); conditions: protein: recombinant; tags: N-terminal GST; dsDNA, one strand shown
# T10 sequence: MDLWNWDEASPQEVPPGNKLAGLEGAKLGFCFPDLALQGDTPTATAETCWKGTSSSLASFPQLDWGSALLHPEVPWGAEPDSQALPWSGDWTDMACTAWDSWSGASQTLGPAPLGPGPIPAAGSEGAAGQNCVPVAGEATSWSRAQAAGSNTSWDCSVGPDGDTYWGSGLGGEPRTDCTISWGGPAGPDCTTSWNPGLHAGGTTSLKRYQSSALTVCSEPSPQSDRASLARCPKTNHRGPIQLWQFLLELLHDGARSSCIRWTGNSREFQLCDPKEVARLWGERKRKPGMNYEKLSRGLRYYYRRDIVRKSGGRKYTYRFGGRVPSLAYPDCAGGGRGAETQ
# Procedure, shortened: as §1
# ELF3 = molecular target: T11, ELF3 (Homo sapiens, UniProt P78545 1-371); conditions: protein: recombinant; tags: N-terminal GST; dsDNA, one strand shown
# T11 sequence: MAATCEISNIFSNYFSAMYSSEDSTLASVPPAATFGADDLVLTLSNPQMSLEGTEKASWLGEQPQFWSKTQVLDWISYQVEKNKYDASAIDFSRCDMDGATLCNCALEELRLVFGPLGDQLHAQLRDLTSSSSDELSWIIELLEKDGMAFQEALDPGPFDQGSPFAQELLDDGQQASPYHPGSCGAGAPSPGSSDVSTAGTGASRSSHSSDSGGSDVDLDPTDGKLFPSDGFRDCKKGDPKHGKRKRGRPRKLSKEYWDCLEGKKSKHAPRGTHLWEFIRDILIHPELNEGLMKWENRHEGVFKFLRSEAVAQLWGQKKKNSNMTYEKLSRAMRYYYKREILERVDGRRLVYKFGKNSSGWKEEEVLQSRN
# Procedure, shortened: as §1
# CRX = CRX (Homo sapiens, UniProt O43186 1-299); conditions: protein: recombinant; tags: N-terminal GST; dsDNA, one strand shown
# CRX, sequence (O43186 whole entry): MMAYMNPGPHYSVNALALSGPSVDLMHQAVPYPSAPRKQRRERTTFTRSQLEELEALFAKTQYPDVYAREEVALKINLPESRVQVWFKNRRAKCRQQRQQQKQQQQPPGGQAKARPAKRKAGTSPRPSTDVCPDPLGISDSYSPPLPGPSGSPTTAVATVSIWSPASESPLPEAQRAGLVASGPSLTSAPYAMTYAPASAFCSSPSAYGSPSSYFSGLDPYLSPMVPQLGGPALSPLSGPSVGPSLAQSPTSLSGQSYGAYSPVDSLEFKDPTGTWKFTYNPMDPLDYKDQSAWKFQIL
# Procedure, shortened: as §1
# ETV1 = ETV1 (Homo sapiens, UniProt P50549 1-477); conditions: protein: recombinant; tags: N-terminal GST; dsDNA, one strand shown
# ETV1, sequence (P50549 whole entry): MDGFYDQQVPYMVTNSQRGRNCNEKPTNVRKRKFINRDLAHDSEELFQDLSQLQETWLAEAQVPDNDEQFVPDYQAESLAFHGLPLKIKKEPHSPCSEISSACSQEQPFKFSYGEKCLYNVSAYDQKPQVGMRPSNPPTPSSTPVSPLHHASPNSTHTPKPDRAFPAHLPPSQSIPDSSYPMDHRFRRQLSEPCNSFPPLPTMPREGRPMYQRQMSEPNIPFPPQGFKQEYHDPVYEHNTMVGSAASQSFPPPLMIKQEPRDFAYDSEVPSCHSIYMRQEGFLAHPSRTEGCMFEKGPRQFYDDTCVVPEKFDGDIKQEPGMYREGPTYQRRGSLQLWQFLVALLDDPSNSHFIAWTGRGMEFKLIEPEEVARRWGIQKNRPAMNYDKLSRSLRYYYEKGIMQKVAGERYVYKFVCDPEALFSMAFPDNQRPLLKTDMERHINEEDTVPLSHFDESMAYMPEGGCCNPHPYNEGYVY
# Procedure, shortened: as §1
sequence,measurement,setting,value
TTATCG,binding signal,FLI1,"1.17 fold enrichment (6-mer frequency, TF over GST control)"
same,binding signal,ELK1,"1.28 fold enrichment (6-mer frequency, TF over GST control)"
same,binding signal,GABPA,"1.3 fold enrichment (6-mer frequency, TF over GST control)"
same,binding signal,ERG,"1.3 fold enrichment (6-mer frequency, TF over GST control)"
same,binding signal,ELF1,"1.25 fold enrichment (6-mer frequency, TF over GST control)"
same,binding signal,EHF,"1.25 fold enrichment (6-mer frequency, TF over GST control)"
same,binding signal,SPI1,"1.15 fold enrichment (6-mer frequency, TF over GST control)"
same,binding signal,SPIB,"1.13 fold enrichment (6-mer frequency, TF over GST control)"
same,binding signal,ELK3,"1.17 fold enrichment (6-mer frequency, TF over GST control)"
same,binding signal,FEV,"1.21 fold enrichment (6-mer frequency, TF over GST control)"
same,binding signal,ETV5,"1.25 fold enrichment (6-mer frequency, TF over GST control)"
same,binding signal,HSF1,"1.99 fold enrichment (6-mer frequency, TF over GST control)"
same,binding signal,SPIC,"1.33 fold enrichment (6-mer frequency, TF over GST control)"
same,binding signal,ELF4,"1.27 fold enrichment (6-mer frequency, TF over GST control)"
same,binding signal,ELK4,"1.37 fold enrichment (6-mer frequency, TF over GST control)"
same,binding signal,ETV2,"1.18 fold enrichment (6-mer frequency, TF over GST control)"
same,binding signal,ELF3,"1.22 fold enrichment (6-mer frequency, TF over GST control)"
same,binding signal,CRX,"2.79 fold enrichment (6-mer frequency, TF over GST control)"
same,binding signal,ETV1,"1.2 fold enrichment (6-mer frequency, TF over GST control)"
